IL1B secr inh – inhibitors of inflammasome signaling (IL-1 beta secretion) | THP-1 LPS/ATP IL-1B secretion, AlphaLISA, 16 h; active compounds read low | activity change, % at 57.5 µM | 360,000 compounds, 4.7% hits | AID 743279; in the data active means activity change below about -50%; inconclusive means mostly about -30% to -49%; further: on the % scale 0 is the no-effect control and ±100 the full control effect
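THP-1 cells pretreated 1 hr with compounds (up to 57.5 uM final), then stimulated with LPS (250 ng/mL final) plus ATP (1.25 mM final); secreted IL-1B measured by AlphaLISA after 16 hr, decreased signal indicating inhibition.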
DT40 TDP1 no CPT – qHTS for Inhibitors of human tyrosyl-DNA phosphodiesterase 1 (TDP1): qHTS in cells in absence of CPT; DT40 Tdp1-/- hTDP1 cells, no CPT, ATP luminescence, 48 h; Potency, µM (top dose mostly 46.2 µM), without a hit: at the top dose activity change, negative = growth inhibition, most hits filed as inhibitors; 420,000 compounds, 15% hits; further: potency means the concentration at half of the fitted maximal effect; on the % scale 0 is the no-effect control and ±100 the full control effect; nearly all actives have a fitted effect of over 55% in size
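Chicken DT40 Tdp1-/- cells complemented with human TDP1, screened without camptothecin (DMSO vehicle only), 400 cells/well. Compounds pin-transferred, cells incubated at 37 °C for at least 48 hr. Growth read as ATP-dependent luminescence (CellTiter-Glo, 30 min at RT).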
TDP1 cell CPT – DT40-hTDP1 cell growth loss with CPT; 420,000 compounds, 12% hits; Potency, µM (series often up to 46.2 µM), for the others: at the top dose activity change, negative = growth inhibition, most hits filed as inhibitors; chicken DT40 Tdp1-/-;hTDP1 cells + 20 nM CPT, ATP luminescence, 48 h; further: potency means the concentration at half of the fitted maximal effect; on the % scale 0 is the no-effect control and ±100 the full control effect; nearly all actives have a fitted effect of over 55% in size
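Chicken DT40 Tdp1-/- cells complemented with human TDP1, 400 cells/well, exposed to compounds plus 20 nM camptothecin for at least 48 h at 37 C; viability read as ATP content by CellTiter-Glo luminescence.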
S-ASM inh – blocks human secretory acid sphingomyelinase; Potency, µM (series often up to 57.5 µM), inactives show at the top dose activity change, negative = inhibition, hits mostly inhibitors; P17405; 340,000 compounds, 0.006% hits; placental ASM, HMU-PC fluorogenic substrate, 60 min; AID 504937; further: potency means the concentration at half of the fitted maximal effect
Target sequence (P17405 47-631 limits assumed): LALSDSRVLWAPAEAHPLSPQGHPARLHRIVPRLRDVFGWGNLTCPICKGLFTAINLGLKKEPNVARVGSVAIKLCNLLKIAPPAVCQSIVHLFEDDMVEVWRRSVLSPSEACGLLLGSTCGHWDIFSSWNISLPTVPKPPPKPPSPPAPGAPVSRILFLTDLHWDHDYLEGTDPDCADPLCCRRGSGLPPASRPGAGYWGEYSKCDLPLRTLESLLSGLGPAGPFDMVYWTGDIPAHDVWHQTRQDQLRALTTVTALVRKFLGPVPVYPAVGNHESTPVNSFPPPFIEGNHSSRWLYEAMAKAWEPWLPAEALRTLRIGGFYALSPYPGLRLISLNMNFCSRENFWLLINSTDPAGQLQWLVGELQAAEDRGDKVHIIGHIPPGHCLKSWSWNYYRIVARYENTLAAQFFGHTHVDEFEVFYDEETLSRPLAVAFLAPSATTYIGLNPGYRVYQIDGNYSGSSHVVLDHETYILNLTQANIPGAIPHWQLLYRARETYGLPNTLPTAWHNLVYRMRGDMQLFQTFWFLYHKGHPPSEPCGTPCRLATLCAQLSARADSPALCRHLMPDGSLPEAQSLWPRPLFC
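HMU-PC0 cleavage (9 uM final) by human placental ASM, 60 min at 37 °C following 10 min compound exposure at RT; stopped at pH 10, fluorescence Ex 386/Em 447 nm.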
TGFb SMAD3 inh – blocks TGF-b signaling; HepG2 CAGA-GFP TGF-b/SMAD3 reporter, GFP fluorescence, 18 h; TGF-beta stimulated, 500 pg/mL final; Potency, µM (highest dose often 46.1 µM), for the others: at the top dose activity, negative = inhibition, usual class: inhibitors; 410,000 compounds, 1.2% hits; AID 588855; further: potency means the concentration at half of the fitted maximal effect; on the % scale 0 is the no-effect control and ±100 the full control effect; nearly all actives have a fitted effect of over 65% in size
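GFP signal (ex488/em500-530) from TGF-beta-stimulated HEPG2 CAGA-GFP cells, 500 pg/mL final, 18 h at 37 degrees C in DMEM plus 1% FBS, normalized to unstimulated and DMSO-stimulated controls.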
HepG2 viability – counter-screen for TGF-b inhibitors: cytotoxicity in HepG2 cells; HepG2 CAGA-GFP viability, ATP luminescence, 18 h; Potency, µM (series often up to 46.1 µM), without a hit: at the top dose activity change, negative = cytotoxicity, most hits filed as cytotoxic; AID 588856; 410,000 compounds, 0.76% hits; further: potency means the concentration at half of the fitted maximal effect
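CellTiter-Glo luminescence gave cytotoxicity after 18 hours at 37 degrees C. The cells were HepG2 CAGA-GFP in 1% FBS DMEM, stimulated with 500 pg/mL TGF-beta after compound addition. %Activity was normalised to no-cell wells (complete cell-killing) and DMSO (no toxicity), and curves were fitted and classified.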
The depositor's hits bear a star; ? = inconclusive; / = no result given. This is a sample that favours compounds with a hit; in the whole collection about 19% have one here. Unless noted, the call rests on the fitted dose curve; in most records, active means well fitted curve in the direction sought with a large enough effect; inconclusive means small, poorly fitted or top-dose-only effect, or another doubt; inactive means no such curve, though single readings can be large; an effect the other way counts as inactive or inconclusive.

SMILES	IL1B secr inh	DT40 TDP1 no CPT	TDP1 cell CPT	S-ASM inh	TGFb SMAD3 inh	HepG2 viability
CC1CN(c2nc3ccccn3c(=O)c2/C=C(\C#N)C(N)=O)CC(C)O1 (configuration not stated)	-65*	-3%	-2%	65%	8%	-30%
NC(=O)c1cc2ccccc2oc1=NCc1ccccc1	-26	-20%	-10%	-3%	37%	-8%
COc1cccc(-c2nn(C)c3sc(C(=O)NCc4ccccn4)cc23)c1	?	-30%	?	-3%	0%	-19%
N=C(N=C(N)N)N1CCc2ccccc21	-8	13µM*	?	3%	-3%	-17%
COc1ccc(Cn2ccc3nc(C)c(C(=O)N4CCN(c5ccc(OC)cc5)CC4)cc3c2=O)cc1	/	23µM*	23µM*	/	?	-30%
COc1ccc(S(=O)(=O)N2CCCC(C(=O)NCCc3ccccc3)C2)cc1 (configuration not stated)	-26	?	1%	-2%	-15%	-1%
O=C(NCC1CCCN(C(=O)c2cc(Cl)ccc2F)C1)c1ccc(F)cc1 (configuration not stated)	45	?	-18%	3%	1%	0%
CCN(CC)C(=O)Cn1c(=O)n(CCCC(=O)NCc2ccc3c(c2)OCO3)c(=O)c2sccc21	-13	-5%	2%	-2%	5%	10%
C=CCNCc1cc(=O)n2c(-c3ccccc3)csc2n1	34	3%	15%	20%	0%	-29%
CC(=O)OCC[C@H](NS(=O)(=O)OCC(Cl)(Cl)Cl)c1ccccc1	-3	-20%	-7%	3%	-18%	3%
O=C(Cc1ccccc1)Nc1ccc(NC(=O)c2ccco2)cc1	?	-24%	3%	6%	6%	-13%
CCCN1CCN(C(=O)Cn2ncc3c4ccccc4n(Cc4cccc(Cl)c4)c3c2=O)CC1	/	12µM*	13µM*	/	-16%	-23%
Cc1cccc(N2C(=O)C3C4C=CC(C4)C3C2=O)c1 (configuration not stated)	12	-16%	-7%	-1%	1%	-5%
N#CC(=C(O)COC(=O)CCCNC(=O)c1ccc(Cl)cc1)c1nc2ccccc2[nH]1	-97*	-18%	?	-1%	8%	5%
Cc1cccc(Cc2cnc(NC(=O)C3=NCCN3)s2)c1	3	23µM*	-86%	-1%	?	0%
O=Cc1cnc2ccccc2c1-c1ccccc1	33	23µM*	?	-2%	0%	-1%
O=C(CCCC(=O)c1ccc(F)cc1)c1ccc(F)cc1	-8	6%	0%	0%	-2%	-6%
Cc1ccc(NC(=O)C(=O)c2cc(C)n(-c3ccc(F)cc3)c2C)cc1C	/	21µM*	?	/	?	-26%
CC1CCN(CC[S-])CC1.O.O.[Cl][Pt]	/	1.6µM*	1.3µM*	/	?	-75%
COc1cc(OC)cc(OCC(O)Cn2cnc3cc(C)c(C)cc32)c1 (configuration not stated)	-5	16µM*	?	-1%	-23%	-29%
Cc1ccc(-c2nnn(CC(=O)N(c3ccccc3F)C(C(=O)NC3CCCC3)c3ccco3)n2)o1 (configuration not stated)	-11	16µM*	29µM*	-1%	-24%	2%
Clc1ccc2c(c1)NC(c1ccncc1)=NC(c1cccs1)=N2	/	?	?	/	3%	-11%
COc1ccc(NC(=O)COc2ccc(S(=O)(=O)NC3CCCCC3)cc2)cc1OC	/	21µM*	?	/	?	-32%
Cc1ccc(S(=O)(=O)N2CCC(C(=O)OCC(=O)N(C)C3CCS(=O)(=O)C3)CC2)cc1C (configuration not stated)	9	-22%	-3%	/	11%	1%
COc1ccc(NC(=O)Nc2nnc(SCC(=O)Nc3cccc(C)c3C)s2)cc1	/	7.3µM*	18µM*	/	-2%	2%
SMILES	IL1B secr inh	DT40 TDP1 no CPT	TDP1 cell CPT	S-ASM inh	TGFb SMAD3 inh	HepG2 viability
Cc1sc(NC(=O)c2ccc(F)cc2)c(CN2CCCCCC2)c1C	-28	13µM*	13µM*	8%	0%	-24%
COc1ccc2c(c1)CCC1(C)CC(=O)C(Br)=C21 (configuration not stated)	2	?	-11%	/	6%	-5%
CCCN(CCC)CCCNC(=O)C1CCC(CNS(=O)(=O)c2cccc3nsnc23)CC1 (configuration not stated)	-2	1%	-4%	6%	-3%	-13%
COc1ccc(OC)c(/C=C/c2nc3ccccc3c(=O)n2-c2ccc(F)c(Cl)c2)c1	/	?	?	/	7%	-9%
CN(C)/C=C(\C=O)c1ncc(C(F)(F)F)cc1Cl	22	5%	4%	-3%	-16%	-20%
CC(C)c1ccc(S(=O)(=O)c2nnn3c2nc(NC2CCCC2)c2sccc23)cc1	/	-16%	9%	/	21%	-19%
OCC1(CCc2ccccc2)CCCN(C/C=C/c2ccccc2)C1 (configuration not stated)	?	?	7%	0%	-13%	-27%
Cc1ncoc1C(=O)N1CCOc2ccc(CN3CCC(Oc4cccnc4)CC3)cc2C1	/	-24%	7%	/	/	/
COc1ccc(C(=S)NCS(=O)(=O)c2ccc(C)cc2)cc1	-100*	?	?	-14%	?	-42%
COc1ccc(CC(=O)NCC(=O)N/N=C/c2sccc2C)cc1	-7	2%	1%	-1%	?	-46%
CC(=O)c1cccc(NC(=O)COc2cc3oc(=O)c(CC(C)O)c(C)c3cc2Cl)c1 (configuration not stated)	-1	21µM*	?	-18%	3%	0%
CCn1c(CNC(=O)c2cc(OC)c(OC)c(OC)c2)cc2ccccc21	9	?	?	-3%	-14%	-9%
Cc1ccc2sc(NNC(=O)c3cc(=O)c4ccccc4o3)nc2c1C	31	?	29µM*	-19%	?	-54%
Cc1ccc(OCc2cc(C(=O)NC(C)Cc3cnccn3)no2)cc1C (configuration not stated)	7	?	?	/	2%	-2%

High-throughput results deposited in PubChem BioAssay by National Center for Advancing Translational Sciences (NCATS).
